Results filed as inconclusive are left out. Unmarked numbers belong to inactive results. Calls follow the shape of the dose curve; as a rule, active = well fitted cell-killing curve with a large enough effect in the repeat runs; inconclusive = weak or mixed curves, or effect the other way; inactive = no such curve, though single readings can be large or run the other way.
Test: qHTS assay to identify small molecule agonists of the estrogen receptor alpha (ER-alpha) signaling pathway in the presence of an antagonist - cell viability counter screen (AID 1259386); also: nearly all actives have a fitted effect of over 30% in size
Settings: VM7Luc4E2 viability, CellTiter-Fluor fluorescence, 22 h; series mostly up to 92.4 µM; activity change, negative = cytotoxicity: at the top concentration
Procedure, shortened: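 VM7Luc4E2 cells (endogenous full-length ER-alpha, 4×ERE-luciferase) were held 5 days in phenol red-free medium with 10% charcoal-stripped FBS, plated, then given 10.0nM ICI-182,780 and compounds at 15 concentrations for 22hr at 37C; viability read by CellTiter-Fluor fluorescence.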
% is scaled to controls: 0 for no effect and ±100 for the full control effect.

| Structure (SMILES) | activity change, negative = cytotoxicity |
| --- | --- |
| O=Cc1cccc(Br)c1 | -1.92% |
| C[N+](C)(CCOc1ccccc1)Cc1cccs1 | 6.04% [at 42.5 µM] |
| CCCCc1ccc2c(n1)[C@@H](c1ccc(OC)cc1C[C@H](C)C(=O)O)[C@H](C(=O)O)[C@H]2c1ccc2c(c1)OCO2 | 0.296% |
| CC(=O)c1ccc2ccccc2c1 | 2.92% |
| CC(C)c1ccc2ncccc2c1 | 2.7% |
| c1ccc(Cc2ccccc2)cc1 | 0.538% |
| C=C(C)C(=O)OCC1CCCO1 (stereo not given) | -1.56% |
| CN(C)CCCN(C)CCCN(C)C | -0.706% |
| O=S(=O)(O)c1cc(O)c(O)c(S(=O)(=O)O)c1 | 2.03% |
| O=[N+]([O-])c1cncn1CCN1CCOCC1 | -1.24% [at 42.5 µM] |
| CCOC(=O)OC(C)OC1=C(C(=O)Nc2ccccn2)N(C)S(=O)(=O)c2ccccc21 (stereo not given) | 4.17% [at 42.5 µM] |
| CCC(C)(CCCC(C)C)OC(C)=O (stereo not given) | 4.11% |
| CC1(C)[C@@H]2CC[C@@]1(C)[C@H](O)C2 | 2.55% |
| CCN[C@H]1C[C@H](C)S(=O)(=O)c2sc(S(N)(=O)=O)cc21 | 7.06% [at 42.5 µM] |
| O=CN(CCO)CCO | 2.47% |
